These results are taken from paper PMC4081100, “A DNA-binding-site landscape and regulatory network analysis for NAC transcription factors in Arabidopsis thaliana”.

What all share (assay): universal protein binding microarray (PBM); transcription factors of Arabidopsis thaliana; high values mean tight binding
The target of assay [1] is T1, GST-ANAC092(1-176) (Arabidopsis thaliana, UniProt Q9FKA0 1-176).
T1 sequence: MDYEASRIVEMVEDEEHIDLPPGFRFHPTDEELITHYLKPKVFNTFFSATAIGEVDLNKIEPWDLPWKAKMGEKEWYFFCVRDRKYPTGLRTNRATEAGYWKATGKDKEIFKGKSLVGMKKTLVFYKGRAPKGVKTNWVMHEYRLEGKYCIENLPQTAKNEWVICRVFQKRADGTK
To be noted: protein: recombinant; tags: GST; chain copies: 2; dsDNA, one strand shown. In a few lines:
(§1)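 For zinc-finger proteins, zinc acetate was added while GST-tagged NAC-domain, full-length or DNA-binding-domain proteins were induced in cells. Purification used glutathione–Sepharose 4B, and quantification used A280 or anti-GST western blot. Custom all-10-mer Agilent 4 × 180K arrays, made double-stranded by primer extension, each received a protein at 200 to 500 nM final in duplicate. Scoring covered gapped and ungapped 8-mers, with binding given as the normalised enrichment score (E-score).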

Assay [2] deals with GST-NTL6(1-168) (Arabidopsis thaliana, UniProt Q9SCK6 1-168). The settings on record: protein: recombinant; tags: GST; chain copies: 2; dsDNA, one strand shown. A digest of the protocol:
as §1

In assay [3] the target is T2, GST-ANAC019 NAC domain (Arabidopsis thaliana, UniProt Q9C932 14-162).
T2 sequence: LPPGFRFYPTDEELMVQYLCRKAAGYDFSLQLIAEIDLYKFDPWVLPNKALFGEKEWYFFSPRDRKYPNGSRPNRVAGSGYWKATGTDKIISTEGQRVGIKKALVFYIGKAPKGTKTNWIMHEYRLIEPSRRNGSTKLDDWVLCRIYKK
The settings on record: protein: recombinant; tags: GST; chain copies: 2; dsDNA, one strand shown. A digest of the protocol: as §1

Assay [4] addresses T3, GST-ANAC055(1-171) (Arabidopsis thaliana, UniProt Q9LDY8 1-171).
T3 sequence: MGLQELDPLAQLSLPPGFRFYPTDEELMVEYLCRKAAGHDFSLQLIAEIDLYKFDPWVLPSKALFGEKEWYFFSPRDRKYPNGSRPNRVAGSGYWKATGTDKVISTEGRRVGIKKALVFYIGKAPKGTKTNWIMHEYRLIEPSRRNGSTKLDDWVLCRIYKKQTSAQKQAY
The settings on record: protein: recombinant; tags: GST; chain copies: 2; dsDNA, one strand shown. A digest of the protocol: as §1

Assay [5] has as its target T4, GST-ATAF1 NAC domain (Arabidopsis thaliana, UniProt Q39013 7-158).
T4 sequence: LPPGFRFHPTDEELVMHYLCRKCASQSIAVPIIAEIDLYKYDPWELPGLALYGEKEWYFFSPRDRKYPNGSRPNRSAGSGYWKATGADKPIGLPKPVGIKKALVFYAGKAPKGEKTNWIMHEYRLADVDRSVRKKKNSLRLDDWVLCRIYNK
To be noted: protein: recombinant; tags: GST; chain copies: 2; dsDNA, one strand shown. A digest of the protocol: as §1

The target in assay [6] is T5, GST-ANAC092(1-285) full length (Arabidopsis thaliana, UniProt Q9FKA0 1-285).
T5 sequence: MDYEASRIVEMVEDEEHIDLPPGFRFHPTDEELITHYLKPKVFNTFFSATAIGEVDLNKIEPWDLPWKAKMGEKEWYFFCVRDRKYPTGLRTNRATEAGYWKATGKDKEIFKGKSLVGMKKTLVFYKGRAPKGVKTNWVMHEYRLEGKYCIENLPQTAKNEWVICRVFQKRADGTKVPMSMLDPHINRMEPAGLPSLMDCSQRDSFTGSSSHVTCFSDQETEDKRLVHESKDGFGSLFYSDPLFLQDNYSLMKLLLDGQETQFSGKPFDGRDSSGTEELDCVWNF
To be noted: protein: recombinant; tags: GST; chain copies: 2; dsDNA, one strand shown. In a few lines:
as §1

The target in assay [7] is T6, GST-NAP(1-166) (Arabidopsis thaliana, UniProt O49255 1-166).
T6 sequence: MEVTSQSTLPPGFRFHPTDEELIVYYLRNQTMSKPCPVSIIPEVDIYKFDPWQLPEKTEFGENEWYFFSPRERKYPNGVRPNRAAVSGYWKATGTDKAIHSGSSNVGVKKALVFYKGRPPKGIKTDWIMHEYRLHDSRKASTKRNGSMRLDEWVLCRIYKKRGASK
The settings on record: protein: recombinant; tags: GST; chain copies: 2; dsDNA, one strand shown. In a few lines:
as §1

Assay [8] addresses T7, GST-NST2(1-184) (Arabidopsis thaliana, UniProt Q9M274 1-184).
T7 sequence: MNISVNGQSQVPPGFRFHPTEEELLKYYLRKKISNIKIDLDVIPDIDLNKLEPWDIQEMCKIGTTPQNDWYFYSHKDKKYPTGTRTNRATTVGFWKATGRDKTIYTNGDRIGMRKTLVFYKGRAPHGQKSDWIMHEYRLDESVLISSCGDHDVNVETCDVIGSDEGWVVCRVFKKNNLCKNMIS
To be noted: protein: recombinant; tags: GST; chain copies: 2; dsDNA, one strand shown. A digest of the protocol: as §1

In assay [9] the target is T8, GST-NTL8 NAC domain (Arabidopsis thaliana, UniProt Q9XIN7 14-156).
T8 sequence: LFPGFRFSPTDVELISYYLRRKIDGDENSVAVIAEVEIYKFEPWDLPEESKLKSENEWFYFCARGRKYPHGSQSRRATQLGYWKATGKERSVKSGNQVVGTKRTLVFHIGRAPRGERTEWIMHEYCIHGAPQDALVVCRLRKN
To be noted: protein: recombinant; tags: GST; chain copies: 2; dsDNA, one strand shown. A digest of the protocol:
as §1

Assay [10] deals with T9, GST-VND3 NAC domain (Arabidopsis thaliana, UniProt Q9FH59 12-162).
T9 sequence: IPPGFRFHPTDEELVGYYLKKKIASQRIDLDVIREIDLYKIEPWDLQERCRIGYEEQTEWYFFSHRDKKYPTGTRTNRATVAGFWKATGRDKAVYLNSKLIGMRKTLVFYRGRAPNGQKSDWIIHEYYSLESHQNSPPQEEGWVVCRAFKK
The settings on record: protein: recombinant; tags: GST; chain copies: 2; dsDNA, one strand shown. A digest of the protocol:
as §1

In assay [11] the target is T10, GST-VND7 NAC domain (Arabidopsis thaliana, UniProt Q9C8W9 9-158).
T10 sequence: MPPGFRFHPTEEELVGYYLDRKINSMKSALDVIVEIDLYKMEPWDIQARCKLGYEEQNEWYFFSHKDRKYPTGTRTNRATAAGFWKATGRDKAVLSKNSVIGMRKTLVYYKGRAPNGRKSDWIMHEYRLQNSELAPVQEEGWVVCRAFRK
To be noted: protein: recombinant; tags: GST; chain copies: 2; dsDNA, one strand shown. In a few lines: as §1

For assay [12], the target named is GST-WRKY1(266-371) (Arabidopsis thaliana, UniProt Q9SI37 266-371). To be noted: protein: recombinant; tags: GST; dsDNA, one strand shown. In a few lines:
as §1

Sequence of GST-NTL6(1-168) (Q9SCK6 1-168): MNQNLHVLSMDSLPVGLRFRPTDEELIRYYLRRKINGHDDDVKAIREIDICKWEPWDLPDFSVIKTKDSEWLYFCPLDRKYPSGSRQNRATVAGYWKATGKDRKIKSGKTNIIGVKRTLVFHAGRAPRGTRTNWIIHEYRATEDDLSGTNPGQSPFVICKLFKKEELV
Sequence of GST-WRKY1(266-371) (Q9SI37 266-371): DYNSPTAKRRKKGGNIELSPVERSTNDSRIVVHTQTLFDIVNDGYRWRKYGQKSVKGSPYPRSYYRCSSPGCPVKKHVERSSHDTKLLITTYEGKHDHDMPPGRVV

On to CCACGGAA, for which the binding signal in [1] was determined as 0.219 E-score; in assay [2], 0.117 E-score; in assay [3], 0.427 E-score; in assay [4], 0.326 E-score; in [5] it was 0.211 E-score; in assay [6], 0.244 E-score. Besides, the binding signal in assay [7] turned out to be 0.149 E-score; in assay [8], 0.123 E-score; in assay [9] it was 0.107 E-score; in [10], 0.343 E-score; in assay [11], 0.316 E-score.
Turning to ACACGGCT, the binding signal was found to be 0.181 E-score in [1]; 0.418 E-score in [3]; 0.347 E-score in assay [4]; 0.264 E-score in [5]; 0.335 E-score in assay [6]; 0.194 E-score in [7]. Besides, the binding signal in [10] amounted to 0.348 E-score; in assay [11], 0.321 E-score.
For the sequence AGGTCAAA, the binding signal in [2] was determined as 0.0901 E-score; in assay [4], 0.0973 E-score; in [5] it was 0.0548 E-score; in assay [10], 0.062 E-score; in [11] it was 0.0735 E-score; in assay [12] it was 0.482 E-score.
For TTCGTCAA, the binding signal stood at 0.0728 E-score in assay [2]; 0.0829 E-score in assay [4]; 0.106 E-score in assay [5]; 0.0695 E-score in assay [6]; 0.0662 E-score in assay [8]; 0.0782 E-score in assay [10]. Besides, the binding signal in [12] is 0.437 E-score.
For the sequence AGAGGGAA, the binding signal in assay [1] is 0.114 E-score; in [2] it was 0.178 E-score; in assay [4], 0.0527 E-score; in assay [5], 0.0736 E-score; in assay [7], 0.111 E-score; in assay [9], 0.447 E-score. Further, the figures for the binding signal in assay [10] and in [11] were 0.0709 E-score and 0.0972 E-score, respectively.
Consider TGGTCAAA, for which the binding signal in assay [1] was 0.0858 E-score; in assay [5], 0.062 E-score; in [6], 0.0538 E-score; in assay [10], 0.118 E-score; in assay [12], 0.491 E-score.
On to TATGACCA, for which the figures for the binding signal in assay [10] and in [12] were 0.117 E-score and 0.424 E-score, respectively.
Take ATGGTCAA: the binding signal in assay [2] is 0.05 E-score; in [4] it was 0.0866 E-score; in assay [5], 0.155 E-score; in assay [8], 0.0826 E-score; in assay [10], 0.138 E-score; in [12], 0.485 E-score.
As to ATTGACTA, the binding signal in assay [1] came to 0.0863 E-score; in assay [4], 0.18 E-score; in assay [5] it was 0.259 E-score; in [6], 0.153 E-score; in [7], 0.0723 E-score; in assay [8], 0.182 E-score. Moreover, the figures for the binding signal in assay [10] and in assay [12] were 0.228 E-score and 0.466 E-score, respectively.
In the case of CTAGTCAA, the binding signal was 0.0699 E-score in assay [3]; 0.171 E-score in [4]; 0.148 E-score in assay [5]; 0.0883 E-score in assay [6]; 0.0822 E-score in assay [9]; 0.166 E-score in [10]. Further, the results for the binding signal in [11] and in assay [12] were 0.08 E-score and 0.474 E-score, respectively.
Take AGTCGTGC: the binding signal in assay [3] was found to be 0.412 E-score; in assay [4] it was 0.341 E-score; in assay [5], 0.264 E-score; in [10] it was 0.324 E-score; in assay [11] it was 0.273 E-score; in assay [12] it was 0.294 E-score.
Consider CATGGTCA, for which the binding signal turned out to be 0.0588 E-score in assay [10] and 0.443 E-score in assay [12].
As for CTTGACCA, the binding signal in [1] worked out at 0.0818 E-score; in assay [3], 0.0734 E-score; in [4], 0.104 E-score; in assay [5] it was 0.145 E-score; in assay [8], 0.1 E-score; in assay [10], 0.119 E-score. In assay [12], the binding signal is 0.484 E-score.
